Source: PubChem BioAssay AID1159580 (chemical genetic matrix, 2015)
Several values for one entry are separate records, joined by “and”; a condition that tells them apart may be missing. Equal values may be shown once. Screen size: about 5,500 compounds; about 2,000 (36%) were called active. Roughly 18% stayed inconclusive and do not appear here. No stated cut-off is given here; in the data, active means normalized growth mostly below about 0.91 (no sharp cut-off); inconclusive means no clear call, values can overlap the other calls; inactive means mostly above about 0.92. Some of the results follow.

Test: chemical genetic growth profiling, strain panel (AID 1159580);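 further: tested at 20 µM; growth read once vehicle control cultures reached saturation at 30 °C; 1 = growth at the plate median or of vehicle wells; lower values mean less growth of the strain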
Conditions: S. cerevisiae deletion strains, growth OD

Measured: normalized growth

CCOC(=O)C1C(C=C(C)C)C1(C)C (stereo unspecified)
inactive: locus YAL013W, strain DEP1, hits give low values 0.998 | locus YAL021C, strain ccr4, hits give low values 0.989 | locus YAL026C, strain drs2, hits give low values 1.01 | locus YAL030W, strain snc1, hits give low values 1 | locus YBL061C, strain skt5, hits give low values 1.01 | locus YBR009C, strain hhf1, hits give low values 0.998 | locus YBR021W, strain FUR4, hits give low values 0.979 | locus YBR023C, strain chs3, hits give low values 1 | locus YBR171W, strain sec66, hits give low values 1 | locus YBR229C, strain ROT2, hits give low values 1 | locus YBR231C, strain swc5, hits give low values 0.995 | locus YBR279W, strain paf1, hits give low values 1 | locus YCL011C, strain gbp2, hits give low values 0.992 | locus YCL016C, strain dcc1, hits give low values 1.01 | locus YCL029C, strain bik1, hits give low values 1.02 | locus YCL061C, strain MRC1, hits give low values 0.996 | locus YCL069W, strain vba3, hits give low values 1 | locus YCR088W, strain abp1, hits give low values 1 | locus YDL005C, strain med2, hits give low values 0.991 | locus YDL035C, strain GPR1, hits give low values 1.01 | locus YDL040C, strain nat1, hits give low values 1.02 | locus YDL074C, strain BRE1, hits give low values 1.03 | locus YDL101C, strain DUN1, hits give low values 1 | locus YDL185W, strain tfp1, hits give low values 1.02 | locus YDL192W, strain arf1, hits give low values 1 | locus YDR001C, strain nth1, hits give low values 1 | locus YDR069C, strain doa4, hits give low values 1 | locus YDR101C, strain arx1, hits give low values 1.01 | locus YDR137W, strain rgp1, hits give low values 1.01 | locus YDR159W, strain sac3, hits give low values 0.939 | locus YDR162C, strain NBP2, hits give low values 1.01 | locus YDR195W, strain ref2 0.99 | locus YDR297W, strain sur2, hits give low values 0.991 | locus YDR318W, strain mcm21, hits give low values 1.01 | locus YDR334W, strain swr1, hits give low values 1.01 | locus YDR335W, strain msn5, hits give low values 1 | locus YDR388W, hits give low values 1.01 | locus YDR392W, strain spt3, hits give low values 0.876 | locus YDR502C, strain sam2, hits give low values 1.01 | locus YEL003W, strain gim4, hits give low values 1.02 | locus YEL037C, strain rad23, hits give low values 1 | locus YEL061C, strain CIN8 (second series), hits give low values 1.01 | locus YEL061C, strain CIN8, hits give low values 1 | locus YER015W, strain faa2, hits give low values 1 | locus YER016W, strain bim1, hits give low values 0.978 | locus YER110C, hits give low values 1.02 | locus YER111C, strain swi4, hits give low values 0.997 | locus YER155C, strain BEM2 (second series), hits give low values 0.981 | locus YER155C, strain BEM2, hits give low values 1 | locus YER167W, strain BCK2, hits give low values 0.998 | locus YFR010W, strain ubp6, hits give low values 1 | locus YGL078C, strain dbp3, hits give low values 1 | locus YGL086W, strain mad1, hits give low values 1.01 | locus YGL167C, strain pmr1, hits give low values 1 | locus YGL173C, strain kem1, hits give low values 1 | locus YGL227W, strain vid30, hits give low values 1 | locus YGL240W, strain doc1, hits give low values 0.97 | locus YGL248W, strain PDE1, hits give low values 1.01 | locus YGL253W, strain hxk2, hits give low values 1.02 | locus YGR078C, strain PAC10, hits give low values 1.01 | locus YGR135W, strain pre9, hits give low values 0.993 | locus YGR252W, strain gcn5, hits give low values 0.982 | locus YHR013C, strain ard1, hits give low values 1 | locus YHR027C, strain rpn1, hits give low values 1 | locus YHR030C, strain SLT2, hits give low values 1 and 1.04 | locus YHR079C, strain IRE1 (second series), hits give low values 1 | locus YHR079C, strain IRE1, hits give low values 1.04 | locus YHR094C, strain hxt1, hits give low values 1.01 | locus YHR129C, strain ARP1, hits give low values 1 | locus YHR142W, strain chs7, hits give low values 1.01 | locus YHR200W, strain rpn10, hits give low values 1.02 | locus YIL066C, strain RNR3, hits give low values 0.996 | locus YIL073C, strain SPO22, hits give low values 1.06 | locus YIL125W, strain kgd1, hits give low values 1.01 | locus YIR030C, strain dcg1, hits give low values 1.01 | locus YJL092W, strain hpr5, hits give low values 1 | locus YJL095W, strain BCK1 (second series), hits give low values 1.02 | locus YJL095W, strain BCK1, hits give low values 1 and 1.02 | locus YJL115W, strain asf1, hits give low values 0.999 | locus YJL129C, strain trk1, hits give low values 0.984 | locus YJL134W, strain LCB3, hits give low values 1 | locus YJL154C, strain vps35, hits give low values 1 | locus YJL164C, strain tpk1, hits give low values 0.989 | locus YJL166W, strain qcr8, hits give low values 0.996 | locus YJL168C, strain set2, hits give low values 1.01 | locus YJL187C, strain SWE1 (second series), hits give low values 1 | locus YJR043C, strain POL32, hits give low values 0.988 | locus YJR066W, strain TOR1, hits give low values 0.991 | locus YKL009W, strain mrt4, hits give low values 1.06 | locus YKL068W, hits give low values 1.01 | locus YKL085W, strain MDH1 (second series), hits give low values 1.01 | locus YKL085W, strain MDH1, hits give low values 1.01 | locus YKL160W, strain elf1, hits give low values 1.01 | locus YKL190W, strain CNB1, hits give low values 0.983 | locus YKR001C, strain vps1, hits give low values 1.04 | locus YKR026C, strain gcn3, hits give low values 1 | locus YKR091W, strain srl3, hits give low values 0.997 | locus YLL001W, strain dnm1, hits give low values 0.978 | locus YLL026W, hits give low values 1.01 | locus YLL041C, strain sdh2, hits give low values 1.01 | locus YLR027C, strain aat2, hits give low values 0.982 | locus YLR039C, strain RIC1, hits give low values 1.01 | locus YLR058C, strain SHM2, hits give low values 1 | locus YLR102C, strain apc9, hits give low values 1.01 | locus YLR113W, strain HOG1, hits give low values 1.04 | locus YLR221C, strain rsa3, hits give low values 1.01 | locus YLR258W, strain gsy2, hits give low values 1.01 | locus YLR262C, strain YPT6 (second series), hits give low values 1.01 | locus YLR262C, strain YPT6, hits give low values 1.02 | locus YLR268W, strain sec22, hits give low values 1.03 | locus YLR320W, strain mms22, hits give low values 0.976 | locus YLR330W, strain CHS5, hits give low values 1.03 | locus YLR342W, strain FKS1 (second series), hits give low values 0.98 | locus YLR342W, strain FKS1, hits give low values 1 | locus YLR357W, strain rsc2, hits give low values 0.925 | locus YLR370C, strain arc18, hits give low values 1.02 | locus YLR371W, strain rom2, hits give low values 1.01 | locus YLR384C, strain iki3, hits give low values 0.995 | locus YLR418C, strain cdc73, hits give low values 1.02 | locus YML016C, strain PPZ1, hits give low values 1.01 | locus YML032C, strain rad52, hits give low values 1 | locus YML120C, strain ndi1, hits give low values 0.994 | locus YML124C, strain tub3, hits give low values 1 | locus YMR058W, strain fet3, hits give low values 1 | locus YMR078C, strain ctf18, hits give low values 1 | locus YMR125W, strain sto1, hits give low values 0.983 | locus YMR129W, hits give low values 1 | locus YMR205C, strain PFK2, hits give low values 0.995 | locus YMR223W, strain ubp8, hits give low values 0.992 | locus YMR231W, strain pep5, hits give low values 0.999 | locus YMR307W, strain GAS1, hits give low values 1.02 | locus YNL067W, strain RPL9B, hits give low values 1 | locus YNL071W, strain lat1, hits give low values 1.01 | locus YNL183C, strain NPR1, hits give low values 0.981 | locus YNL209W, strain ssb2, hits give low values 0.99 | locus YNL233W, strain BNI4, hits give low values 1 | locus YNL248C, strain rpa49, hits give low values 0.95 | locus YNL250W, strain rad50, hits give low values 1.02 | locus YNL271C, strain bni1, hits give low values 1.02 | locus YNL298W, strain CLA4, hits give low values 1.01 | locus YNL307C, strain MCK1, hits give low values 1.02 | locus YNL322C, strain KRE1 (second series), hits give low values 0.969 | locus YNR049C, strain mso1, hits give low values 1 | locus YNR052C, strain pop2, hits give low values 1.01 | locus YOL012C, strain htz1 0.867 | locus YOL147C, strain pex11, hits give low values 1.01 | locus YOR001W, strain rrp6, hits give low values 0.981 | locus YOR061W, strain CKA2, hits give low values 1 | locus YOR069W, strain VPS5, hits give low values 1 | locus YOR070C, strain gyp1, hits give low values 0.996 | locus YOR080W, strain dia2, hits give low values 0.991 | locus YOR083W, strain WHI5, hits give low values 0.937 | locus YOR106W, strain vam3, hits give low values 1 | locus YOR136W, strain idh2, hits give low values 1.02 | locus YOR144C, strain elg1, hits give low values 1.01 | locus YOR184W, strain ser1, hits give low values 1.01 | locus YOR231W, strain MKK1, hits give low values 1.03 | locus YOR265W, strain rbl2, hits give low values 1.01 | locus YOR270C, strain vph1, hits give low values 1.03 | locus YOR290C, strain snf2, hits give low values 1.01 | locus YOR316C, strain cot1, hits give low values 1.01 | locus YPL051W, strain arl3, hits give low values 1 | locus YPL078C, strain atp4, hits give low values 0.991 | locus YPL106C, strain sse1, hits give low values 0.963 | locus YPL240C, strain hsp82, hits give low values 0.998 | locus YPL256C, strain CLN2, hits give low values 1.02 | locus YPR119W, strain clb2, hits give low values 1.01 | locus YPR141C, strain kar3, hits give low values 1.01 | locus YPR163C, strain tif3, hits give low values 1.01 | locus YPR167C, strain met16, hits give low values 1.03 | strain wtn01, hits give low values 1.02
